# Experiments:
# Assay in all cases: DAPPL (digital affinity profiling via proximity ligation, sequencing); 10 mM Tris-HCl pH 7.5, 50 mM NaCl, 1 mM DTT, 4% glycerol, room temperature, 30 min; GST-TFs on glutathione beads, 16-mer random dsDNA library, 0.1% formaldehyde crosslink after washing; high values mean tight binding
# FLI1 = molecular target: T1, FLI1 (Homo sapiens, UniProt Q01543 1-452); conditions: protein: recombinant; tags: N-terminal GST; dsDNA, one strand shown
# T1 sequence: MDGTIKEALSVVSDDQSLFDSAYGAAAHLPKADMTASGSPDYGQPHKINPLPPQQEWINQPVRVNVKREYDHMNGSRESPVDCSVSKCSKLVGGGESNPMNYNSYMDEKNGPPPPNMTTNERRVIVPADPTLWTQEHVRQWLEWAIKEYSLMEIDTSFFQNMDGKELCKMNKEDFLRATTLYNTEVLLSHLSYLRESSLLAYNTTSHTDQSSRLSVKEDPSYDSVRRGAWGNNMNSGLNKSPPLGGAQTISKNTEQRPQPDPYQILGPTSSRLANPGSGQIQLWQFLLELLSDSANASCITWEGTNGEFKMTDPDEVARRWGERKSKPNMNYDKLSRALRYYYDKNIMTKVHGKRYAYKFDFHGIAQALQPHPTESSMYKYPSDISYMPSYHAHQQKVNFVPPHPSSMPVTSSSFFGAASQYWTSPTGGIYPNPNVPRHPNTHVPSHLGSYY
# Summary of the method: (§1)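 In yeast, human transcription factors were expressed with a GST fusion, then pulled down on glutathione beads and given DNA barcodes. Pooled with a tag-only sample, they were exposed to 200 nmole of a 16-mer random double-stranded DNA library (Tris/NaCl/DTT/glycerol buffer, room temperature, 30 min), washed, crosslinked with 0.1% formaldehyde, proximity-ligated using BsaI/T4 ligase for 1 h at 37 °C, PCR-amplified and read on an Illumina NextSeq500. Each hexamer's frequency of reads for a factor, divided by the matching frequency for the tag-only sample, gives the binding signal.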
# ELK1 = molecular target: T2, ELK1 (Homo sapiens, UniProt P19419 1-428); conditions: protein: recombinant; tags: N-terminal GST; dsDNA, one strand shown
# T2 sequence: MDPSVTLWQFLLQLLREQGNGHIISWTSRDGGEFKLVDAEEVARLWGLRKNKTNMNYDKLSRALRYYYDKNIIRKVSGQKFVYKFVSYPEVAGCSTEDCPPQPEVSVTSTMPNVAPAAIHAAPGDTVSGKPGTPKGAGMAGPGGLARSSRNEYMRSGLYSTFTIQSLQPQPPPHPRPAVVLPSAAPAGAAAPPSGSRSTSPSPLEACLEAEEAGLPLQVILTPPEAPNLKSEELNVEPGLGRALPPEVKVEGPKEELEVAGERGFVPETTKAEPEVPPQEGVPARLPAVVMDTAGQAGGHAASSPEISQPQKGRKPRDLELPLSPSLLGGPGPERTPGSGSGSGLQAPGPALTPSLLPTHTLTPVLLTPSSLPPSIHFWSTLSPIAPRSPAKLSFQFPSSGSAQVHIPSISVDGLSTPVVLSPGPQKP
# Summary of the method: as §1
# GABPA = molecular target: T3, GABPA (Homo sapiens, UniProt Q06546 1-454); conditions: protein: recombinant; tags: N-terminal GST; dsDNA, one strand shown
# T3 sequence: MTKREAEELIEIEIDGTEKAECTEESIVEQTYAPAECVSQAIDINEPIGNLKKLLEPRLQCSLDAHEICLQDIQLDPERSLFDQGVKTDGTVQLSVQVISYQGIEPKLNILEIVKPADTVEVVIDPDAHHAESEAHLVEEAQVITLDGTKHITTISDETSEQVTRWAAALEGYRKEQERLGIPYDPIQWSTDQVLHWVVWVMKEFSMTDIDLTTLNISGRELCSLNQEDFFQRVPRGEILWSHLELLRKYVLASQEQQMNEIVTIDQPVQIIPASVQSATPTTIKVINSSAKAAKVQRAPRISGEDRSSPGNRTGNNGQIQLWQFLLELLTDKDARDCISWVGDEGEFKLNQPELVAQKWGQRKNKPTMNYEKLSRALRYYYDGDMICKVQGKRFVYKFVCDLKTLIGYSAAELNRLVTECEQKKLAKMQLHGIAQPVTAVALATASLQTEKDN
# Summary of the method: as §1
# ERG = molecular target: T4, ERG (Homo sapiens, UniProt P11308 1-479); conditions: protein: recombinant; tags: N-terminal GST; dsDNA, one strand shown
# T4 sequence: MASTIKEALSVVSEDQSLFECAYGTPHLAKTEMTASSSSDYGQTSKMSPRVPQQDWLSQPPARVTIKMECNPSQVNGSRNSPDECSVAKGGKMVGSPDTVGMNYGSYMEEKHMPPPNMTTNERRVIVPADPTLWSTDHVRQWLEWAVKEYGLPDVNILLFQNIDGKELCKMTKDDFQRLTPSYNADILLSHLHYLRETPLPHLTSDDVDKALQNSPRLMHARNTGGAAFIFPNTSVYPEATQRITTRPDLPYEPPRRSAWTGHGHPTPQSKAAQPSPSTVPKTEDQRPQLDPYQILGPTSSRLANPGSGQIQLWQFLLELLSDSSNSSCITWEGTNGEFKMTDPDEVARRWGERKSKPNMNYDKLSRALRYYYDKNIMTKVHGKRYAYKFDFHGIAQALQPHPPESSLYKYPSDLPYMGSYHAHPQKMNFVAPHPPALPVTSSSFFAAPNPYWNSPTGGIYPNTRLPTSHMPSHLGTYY
# Summary of the method: as §1
# ELF1 = ELF1 (Homo sapiens, UniProt P32519 1-619); conditions: protein: recombinant; tags: N-terminal GST; dsDNA, one strand shown
# Summary of the method: as §1
# EHF = molecular target: T5, EHF (Homo sapiens, UniProt Q9NZC4 1-300); conditions: protein: recombinant; tags: N-terminal GST; dsDNA, one strand shown
# T5 sequence: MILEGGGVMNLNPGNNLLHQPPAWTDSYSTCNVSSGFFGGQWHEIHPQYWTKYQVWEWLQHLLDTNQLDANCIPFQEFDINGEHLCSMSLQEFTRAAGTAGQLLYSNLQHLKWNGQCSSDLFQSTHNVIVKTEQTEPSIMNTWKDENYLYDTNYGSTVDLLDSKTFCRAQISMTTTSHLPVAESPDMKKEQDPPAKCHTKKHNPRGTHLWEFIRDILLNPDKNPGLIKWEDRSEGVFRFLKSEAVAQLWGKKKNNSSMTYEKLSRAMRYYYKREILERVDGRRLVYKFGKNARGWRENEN
# Summary of the method: as §1
# SPI1 = SPI1 (Homo sapiens, UniProt P17947 1-270); conditions: protein: recombinant; tags: N-terminal GST; dsDNA, one strand shown
# Summary of the method: as §1
# SPIB = SPIB (Homo sapiens, UniProt Q01892 1-262); conditions: protein: recombinant; tags: N-terminal GST; dsDNA, one strand shown
# Summary of the method: as §1
# ELK3 = molecular target: T6, ELK3 (Homo sapiens, UniProt P41970 1-407); conditions: protein: recombinant; tags: N-terminal GST; dsDNA, one strand shown
# T6 sequence: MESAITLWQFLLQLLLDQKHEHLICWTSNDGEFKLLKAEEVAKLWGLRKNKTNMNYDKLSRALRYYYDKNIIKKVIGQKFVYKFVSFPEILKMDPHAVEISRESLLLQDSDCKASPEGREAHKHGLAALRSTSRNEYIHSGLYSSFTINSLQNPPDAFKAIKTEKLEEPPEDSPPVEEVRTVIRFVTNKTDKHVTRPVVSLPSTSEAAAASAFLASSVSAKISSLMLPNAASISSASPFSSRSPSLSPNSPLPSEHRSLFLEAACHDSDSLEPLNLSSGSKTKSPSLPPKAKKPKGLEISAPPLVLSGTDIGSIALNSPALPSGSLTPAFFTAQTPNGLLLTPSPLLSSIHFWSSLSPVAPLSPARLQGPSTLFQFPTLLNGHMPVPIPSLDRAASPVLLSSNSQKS
# Summary of the method: as §1
# FEV = molecular target: T7, FEV (Homo sapiens, UniProt Q99581 1-238); conditions: protein: recombinant; tags: N-terminal GST; dsDNA, one strand shown
# T7 sequence: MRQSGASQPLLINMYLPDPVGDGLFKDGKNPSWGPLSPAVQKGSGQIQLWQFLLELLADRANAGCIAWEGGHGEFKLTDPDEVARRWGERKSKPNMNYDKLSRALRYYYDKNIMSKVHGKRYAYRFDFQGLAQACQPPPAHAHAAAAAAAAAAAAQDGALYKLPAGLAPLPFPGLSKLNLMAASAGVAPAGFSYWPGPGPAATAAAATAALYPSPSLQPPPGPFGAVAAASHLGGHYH
# Summary of the method: as §1
# ETV5 = ETV5 (Homo sapiens, UniProt P41161 1-510); conditions: protein: recombinant; tags: N-terminal GST; dsDNA, one strand shown
# Summary of the method: as §1
# HSF1 = HSF1 (Homo sapiens, UniProt Q00613 1-529); conditions: protein: recombinant; tags: N-terminal GST; chain copies: 3; dsDNA, one strand shown
# Summary of the method: as §1
# SPIC = molecular target: T8, SPIC (Homo sapiens, UniProt Q8N5J4 1-248); conditions: protein: recombinant; tags: N-terminal GST; dsDNA, one strand shown
# T8 sequence: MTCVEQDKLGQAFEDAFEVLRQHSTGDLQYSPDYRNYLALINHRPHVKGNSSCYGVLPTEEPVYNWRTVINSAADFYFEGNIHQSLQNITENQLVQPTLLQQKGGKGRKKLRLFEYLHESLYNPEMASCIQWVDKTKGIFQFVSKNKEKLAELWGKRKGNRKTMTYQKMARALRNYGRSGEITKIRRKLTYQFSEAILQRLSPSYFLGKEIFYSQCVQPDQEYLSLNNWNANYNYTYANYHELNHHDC
# Summary of the method: as §1
# ELF4 = ELF4 (Homo sapiens, UniProt Q99607 1-663); conditions: protein: recombinant; tags: N-terminal GST; dsDNA, one strand shown
# Summary of the method: as §1
# ELK4 = molecular target: T9, ELK4 (Homo sapiens, UniProt P28324-2 1-405); conditions: protein: recombinant; tags: N-terminal GST; dsDNA, one strand shown
# T9 sequence: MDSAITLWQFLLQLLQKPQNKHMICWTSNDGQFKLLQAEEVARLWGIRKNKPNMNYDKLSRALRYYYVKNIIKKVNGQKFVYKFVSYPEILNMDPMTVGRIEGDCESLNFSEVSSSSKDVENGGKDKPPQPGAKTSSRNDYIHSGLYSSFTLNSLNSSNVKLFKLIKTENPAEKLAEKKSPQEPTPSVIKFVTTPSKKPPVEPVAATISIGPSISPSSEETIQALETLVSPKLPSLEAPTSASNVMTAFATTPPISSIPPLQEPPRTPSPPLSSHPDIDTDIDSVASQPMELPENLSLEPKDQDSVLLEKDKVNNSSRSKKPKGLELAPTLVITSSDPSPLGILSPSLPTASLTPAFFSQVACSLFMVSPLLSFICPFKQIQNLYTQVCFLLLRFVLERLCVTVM
# Summary of the method: as §1
# ETV2 = molecular target: T10, ETV2 (Homo sapiens, UniProt O00321 1-342); conditions: protein: recombinant; tags: N-terminal GST; dsDNA, one strand shown
# T10 sequence: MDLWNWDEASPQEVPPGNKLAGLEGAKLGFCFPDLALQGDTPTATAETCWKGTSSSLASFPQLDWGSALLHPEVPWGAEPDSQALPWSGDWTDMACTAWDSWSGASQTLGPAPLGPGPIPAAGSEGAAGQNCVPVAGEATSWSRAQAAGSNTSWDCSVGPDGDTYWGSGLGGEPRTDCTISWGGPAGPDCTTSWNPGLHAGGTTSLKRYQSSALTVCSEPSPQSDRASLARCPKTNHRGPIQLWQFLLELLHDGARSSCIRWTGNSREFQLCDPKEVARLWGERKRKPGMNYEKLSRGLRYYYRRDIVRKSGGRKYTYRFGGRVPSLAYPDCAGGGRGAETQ
# Summary of the method: as §1
# ELF3 = molecular target: T11, ELF3 (Homo sapiens, UniProt P78545 1-371); conditions: protein: recombinant; tags: N-terminal GST; dsDNA, one strand shown
# T11 sequence: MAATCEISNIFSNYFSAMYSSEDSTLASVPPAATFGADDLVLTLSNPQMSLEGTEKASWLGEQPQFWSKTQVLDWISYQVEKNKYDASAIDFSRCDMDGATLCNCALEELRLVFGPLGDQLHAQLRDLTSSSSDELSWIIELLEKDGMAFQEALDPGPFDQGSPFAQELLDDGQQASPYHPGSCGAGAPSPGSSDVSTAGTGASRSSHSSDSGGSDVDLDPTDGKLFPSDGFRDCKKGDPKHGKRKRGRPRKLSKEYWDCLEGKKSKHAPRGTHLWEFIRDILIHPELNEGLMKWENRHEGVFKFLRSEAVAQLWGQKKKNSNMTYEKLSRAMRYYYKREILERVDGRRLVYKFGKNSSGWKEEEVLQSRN
# Summary of the method: as §1
# CRX = CRX (Homo sapiens, UniProt O43186 1-299); conditions: protein: recombinant; tags: N-terminal GST; dsDNA, one strand shown
# Summary of the method: as §1
# ETV1 = ETV1 (Homo sapiens, UniProt P50549 1-477); conditions: protein: recombinant; tags: N-terminal GST; dsDNA, one strand shown
# Summary of the method: as §1
# Chain of CRX (O43186 whole entry): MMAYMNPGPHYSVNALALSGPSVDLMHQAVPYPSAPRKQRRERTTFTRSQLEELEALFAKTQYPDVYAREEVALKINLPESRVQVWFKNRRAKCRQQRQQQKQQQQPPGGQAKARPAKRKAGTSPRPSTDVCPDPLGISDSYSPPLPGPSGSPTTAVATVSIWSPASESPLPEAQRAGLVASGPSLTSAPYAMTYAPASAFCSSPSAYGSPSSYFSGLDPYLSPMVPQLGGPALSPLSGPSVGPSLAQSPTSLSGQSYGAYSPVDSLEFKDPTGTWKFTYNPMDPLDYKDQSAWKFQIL
# Chain of HSF1 (Q00613 whole entry): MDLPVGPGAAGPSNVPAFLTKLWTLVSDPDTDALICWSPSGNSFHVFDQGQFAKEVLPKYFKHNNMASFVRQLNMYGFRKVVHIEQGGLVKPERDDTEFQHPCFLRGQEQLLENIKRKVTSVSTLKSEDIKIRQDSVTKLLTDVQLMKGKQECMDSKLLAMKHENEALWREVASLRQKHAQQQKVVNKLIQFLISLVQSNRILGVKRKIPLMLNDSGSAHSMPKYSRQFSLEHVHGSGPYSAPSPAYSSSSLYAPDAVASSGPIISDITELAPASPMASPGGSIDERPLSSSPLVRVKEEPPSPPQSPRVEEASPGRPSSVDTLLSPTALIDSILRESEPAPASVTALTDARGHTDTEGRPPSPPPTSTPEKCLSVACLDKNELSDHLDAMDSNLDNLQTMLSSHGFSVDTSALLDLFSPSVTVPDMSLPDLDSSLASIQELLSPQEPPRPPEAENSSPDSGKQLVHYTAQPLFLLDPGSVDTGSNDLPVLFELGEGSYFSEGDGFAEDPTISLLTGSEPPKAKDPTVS
# Chain of ETV1 (P50549 whole entry): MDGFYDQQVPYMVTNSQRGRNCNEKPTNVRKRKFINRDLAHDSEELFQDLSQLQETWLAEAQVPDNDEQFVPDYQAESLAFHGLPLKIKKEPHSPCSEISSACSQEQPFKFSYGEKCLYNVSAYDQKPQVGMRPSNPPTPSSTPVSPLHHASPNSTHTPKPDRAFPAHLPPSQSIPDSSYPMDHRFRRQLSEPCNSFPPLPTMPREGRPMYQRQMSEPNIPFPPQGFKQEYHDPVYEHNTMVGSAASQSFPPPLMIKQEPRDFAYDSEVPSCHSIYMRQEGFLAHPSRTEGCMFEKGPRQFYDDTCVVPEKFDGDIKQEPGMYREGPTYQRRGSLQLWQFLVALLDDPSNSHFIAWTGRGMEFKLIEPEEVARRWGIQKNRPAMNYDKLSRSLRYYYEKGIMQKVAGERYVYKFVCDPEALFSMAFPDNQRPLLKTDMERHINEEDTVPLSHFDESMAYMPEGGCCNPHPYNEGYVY
# Chain of ELF1 (P32519 whole entry): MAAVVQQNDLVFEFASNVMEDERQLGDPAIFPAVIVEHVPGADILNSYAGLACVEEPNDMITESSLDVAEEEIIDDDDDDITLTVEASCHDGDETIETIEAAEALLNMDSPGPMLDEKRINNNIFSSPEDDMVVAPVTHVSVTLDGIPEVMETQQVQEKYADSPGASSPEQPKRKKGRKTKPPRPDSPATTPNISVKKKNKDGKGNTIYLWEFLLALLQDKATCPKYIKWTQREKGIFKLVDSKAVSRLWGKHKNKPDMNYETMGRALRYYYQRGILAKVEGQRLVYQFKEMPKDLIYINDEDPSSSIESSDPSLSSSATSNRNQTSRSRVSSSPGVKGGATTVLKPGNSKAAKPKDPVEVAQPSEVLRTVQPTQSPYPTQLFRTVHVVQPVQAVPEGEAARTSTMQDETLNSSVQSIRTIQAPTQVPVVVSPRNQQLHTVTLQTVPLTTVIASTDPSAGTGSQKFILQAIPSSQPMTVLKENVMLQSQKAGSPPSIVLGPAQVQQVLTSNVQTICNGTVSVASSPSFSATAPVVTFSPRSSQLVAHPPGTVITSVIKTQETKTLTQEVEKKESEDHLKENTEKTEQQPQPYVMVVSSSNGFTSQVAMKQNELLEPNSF
# Chain of SPIB (Q01892 whole entry): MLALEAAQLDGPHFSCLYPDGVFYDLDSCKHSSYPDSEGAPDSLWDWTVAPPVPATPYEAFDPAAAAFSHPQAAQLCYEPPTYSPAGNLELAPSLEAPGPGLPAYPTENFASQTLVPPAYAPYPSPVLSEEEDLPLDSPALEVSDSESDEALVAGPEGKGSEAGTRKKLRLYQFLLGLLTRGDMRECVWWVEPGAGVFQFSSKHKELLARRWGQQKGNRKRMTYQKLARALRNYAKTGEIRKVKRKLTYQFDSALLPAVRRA
# Chain of ELF4 (Q99607 whole entry): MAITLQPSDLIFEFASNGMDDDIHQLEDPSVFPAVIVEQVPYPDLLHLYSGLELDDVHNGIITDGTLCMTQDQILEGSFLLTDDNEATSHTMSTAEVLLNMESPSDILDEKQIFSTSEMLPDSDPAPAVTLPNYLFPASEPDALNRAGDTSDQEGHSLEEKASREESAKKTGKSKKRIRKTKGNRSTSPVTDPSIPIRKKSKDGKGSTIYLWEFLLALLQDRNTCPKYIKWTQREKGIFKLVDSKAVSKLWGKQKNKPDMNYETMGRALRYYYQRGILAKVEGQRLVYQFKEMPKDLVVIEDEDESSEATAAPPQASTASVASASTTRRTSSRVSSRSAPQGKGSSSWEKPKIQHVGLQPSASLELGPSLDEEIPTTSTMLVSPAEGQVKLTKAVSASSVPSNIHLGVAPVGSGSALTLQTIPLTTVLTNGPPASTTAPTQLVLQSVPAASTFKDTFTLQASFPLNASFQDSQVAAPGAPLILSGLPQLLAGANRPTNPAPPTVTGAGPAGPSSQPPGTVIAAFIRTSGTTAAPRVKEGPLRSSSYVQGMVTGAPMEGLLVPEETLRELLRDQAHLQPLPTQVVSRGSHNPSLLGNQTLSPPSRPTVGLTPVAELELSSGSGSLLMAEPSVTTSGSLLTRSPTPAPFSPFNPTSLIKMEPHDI
# Chain of ETV5 (P41161 whole entry): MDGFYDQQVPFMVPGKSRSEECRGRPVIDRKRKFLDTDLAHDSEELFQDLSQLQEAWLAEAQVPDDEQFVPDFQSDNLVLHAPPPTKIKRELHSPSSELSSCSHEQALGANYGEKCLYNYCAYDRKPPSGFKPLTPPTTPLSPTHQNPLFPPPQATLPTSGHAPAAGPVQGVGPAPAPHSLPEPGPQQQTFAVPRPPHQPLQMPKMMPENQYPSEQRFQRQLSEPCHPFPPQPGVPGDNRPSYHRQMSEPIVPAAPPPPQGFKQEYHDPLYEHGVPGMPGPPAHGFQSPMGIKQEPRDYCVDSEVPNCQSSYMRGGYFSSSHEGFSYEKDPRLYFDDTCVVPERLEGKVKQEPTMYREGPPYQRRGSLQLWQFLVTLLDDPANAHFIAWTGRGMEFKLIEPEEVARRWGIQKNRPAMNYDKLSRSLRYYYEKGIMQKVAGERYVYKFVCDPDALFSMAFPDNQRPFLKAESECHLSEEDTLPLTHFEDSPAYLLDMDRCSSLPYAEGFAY
sequence,measurement,setting,value
TGGCCT,binding signal,FLI1,"1.59 fold enrichment (6-mer frequency, TF over GST control)"
same,binding signal,ELK1,"1.37 fold enrichment (6-mer frequency, TF over GST control)"
same,binding signal,GABPA,"1.51 fold enrichment (6-mer frequency, TF over GST control)"
same,binding signal,ERG,"1.54 fold enrichment (6-mer frequency, TF over GST control)"
same,binding signal,ELF1,"1.48 fold enrichment (6-mer frequency, TF over GST control)"
same,binding signal,EHF,"1.5 fold enrichment (6-mer frequency, TF over GST control)"
same,binding signal,SPI1,"1.55 fold enrichment (6-mer frequency, TF over GST control)"
same,binding signal,SPIB,"1.48 fold enrichment (6-mer frequency, TF over GST control)"
same,binding signal,ELK3,"1.29 fold enrichment (6-mer frequency, TF over GST control)"
same,binding signal,FEV,"1.54 fold enrichment (6-mer frequency, TF over GST control)"
same,binding signal,ETV5,"1.4 fold enrichment (6-mer frequency, TF over GST control)"
same,binding signal,HSF1,"1.32 fold enrichment (6-mer frequency, TF over GST control)"
same,binding signal,SPIC,"1.26 fold enrichment (6-mer frequency, TF over GST control)"
same,binding signal,ELF4,"1.51 fold enrichment (6-mer frequency, TF over GST control)"
same,binding signal,ELK4,"1.53 fold enrichment (6-mer frequency, TF over GST control)"
same,binding signal,ETV2,"1.46 fold enrichment (6-mer frequency, TF over GST control)"
same,binding signal,ELF3,"1.47 fold enrichment (6-mer frequency, TF over GST control)"
same,binding signal,CRX,"1.31 fold enrichment (6-mer frequency, TF over GST control)"
same,binding signal,ETV1,"1.27 fold enrichment (6-mer frequency, TF over GST control)"

# From PMC7862700, “An all-to-all approach to the identification of sequence-specific readers for epigenetic DNA modifications on cytosine”
